PubChem BioAssay AID1159580 (chemical genetic matrix, 2015)
Screen size: about 5,500 compounds; about 2,000 (36%) were called active. Not shown: some 18% with an inconclusive outcome. Rule as the data show it: active = normalized growth mostly below about 0.91 (no sharp cut-off); inconclusive = no clear call, values can overlap the other calls; inactive = mostly above about 0.92. The list shows a part of the results.

Experiment: chemical genetic growth profiling, strain panel (AID 1159580);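 also: tested at 20 µM; growth read once vehicle control cultures reached saturation at 30 °C; 1 = growth at the plate median or of vehicle wells; lower values mean less growth of the strain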
Conditions: growth OD

Measured: normalized growth

COc1cc(O)c2c(=O)cc(-c3ccc(OC)c(-c4c(O)cc(O)c5c(=O)cc(-c6ccc(O)cc6)oc45)c3)oc2c1
inactive: S. cerevisiae deletion strains, locus YAL021C, strain ccr4, hits give low values 0.991 | S. cerevisiae deletion strains, locus YAL026C, strain drs2, hits give low values 0.982 | S. cerevisiae deletion strains, locus YAL030W, strain snc1, hits give low values 1.01 | S. cerevisiae deletion strains, locus YBL061C, strain skt5, hits give low values 0.996 | S. cerevisiae deletion strains, locus YBR009C, strain hhf1, hits give low values 0.988 | S. cerevisiae deletion strains, locus YBR023C, strain chs3, hits give low values 0.993 | S. cerevisiae deletion strains, locus YBR171W, strain sec66, hits give low values 1.03 | S. cerevisiae deletion strains, locus YBR229C, strain ROT2, hits give low values 0.948 | S. cerevisiae deletion strains, locus YBR231C, strain swc5, hits give low values 0.972 | S. cerevisiae deletion strains, locus YBR279W, strain paf1, hits give low values 1 | S. cerevisiae deletion strains, locus YCL011C, strain gbp2, hits give low values 1.02 | S. cerevisiae deletion strains, locus YCL016C, strain dcc1, hits give low values 1 | S. cerevisiae deletion strains, locus YCL029C, strain bik1, hits give low values 0.992 | S. cerevisiae deletion strains, locus YCL061C, strain MRC1, hits give low values 1 | S. cerevisiae deletion strains, locus YCL069W, strain vba3, hits give low values 1.02 | S. cerevisiae deletion strains, locus YCR088W, strain abp1, hits give low values 1.03 | S. cerevisiae deletion strains, locus YDL005C, strain med2, hits give low values 1.03 | S. cerevisiae deletion strains, locus YDL035C, strain GPR1, hits give low values 0.951 | S. cerevisiae deletion strains, locus YDL040C, strain nat1, hits give low values 1.01 | S. cerevisiae deletion strains, locus YDL074C, strain BRE1, hits give low values 1.01 | S. cerevisiae deletion strains, locus YDL101C, strain DUN1, hits give low values 0.959 | S. cerevisiae deletion strains, locus YDL134C, strain PPH21, hits give low values 0.917 | S. cerevisiae deletion strains, locus YDL185W, strain tfp1, hits give low values 0.968 | S. cerevisiae deletion strains, locus YDL192W, strain arf1, hits give low values 1 | S. cerevisiae deletion strains, locus YDR001C, strain nth1, hits give low values 1.02 | S. cerevisiae deletion strains, locus YDR069C, strain doa4, hits give low values 0.914 | S. cerevisiae deletion strains, locus YDR101C, strain arx1, hits give low values 0.997 | S. cerevisiae deletion strains, locus YDR137W, strain rgp1, hits give low values 1.05 | S. cerevisiae deletion strains, locus YDR150W, strain NUM1, hits give low values 0.953 | S. cerevisiae deletion strains, locus YDR159W, strain sac3, hits give low values 1.02 | S. cerevisiae deletion strains, locus YDR162C, strain NBP2, hits give low values 0.915 | S. cerevisiae deletion strains, locus YDR195W, strain ref2 0.986 | S. cerevisiae deletion strains, locus YDR297W, strain sur2, hits give low values 0.996 | S. cerevisiae deletion strains, locus YDR318W, strain mcm21, hits give low values 0.987 | S. cerevisiae deletion strains, locus YDR334W, strain swr1, hits give low values 1 | S. cerevisiae deletion strains, locus YDR335W, strain msn5, hits give low values 1.03 | S. cerevisiae deletion strains, locus YDR388W, hits give low values 0.986 | S. cerevisiae deletion strains, locus YDR392W, strain spt3, hits give low values 0.91 | S. cerevisiae deletion strains, locus YDR502C, strain sam2, hits give low values 0.978 | S. cerevisiae deletion strains, locus YEL003W, strain gim4, hits give low values 1 | S. cerevisiae deletion strains, locus YEL037C, strain rad23, hits give low values 1.01 | S. cerevisiae deletion strains, locus YEL061C, strain CIN8 (second series), hits give low values 1.02 | S. cerevisiae deletion strains, locus YEL061C, strain CIN8, hits give low values 0.934 | S. cerevisiae deletion strains, locus YER015W, strain faa2, hits give low values 1 | S. cerevisiae deletion strains, locus YER016W, strain bim1, hits give low values 1.01 | S. cerevisiae deletion strains, locus YER110C, hits give low values 0.983 | S. cerevisiae deletion strains, locus YER111C, strain swi4, hits give low values 1.01 | S. cerevisiae deletion strains, locus YER155C, strain BEM2 (second series), hits give low values 0.962 | S. cerevisiae deletion strains, locus YER155C, strain BEM2, hits give low values 1.03 | S. cerevisiae deletion strains, locus YER167W, strain BCK2, hits give low values 0.957 | S. cerevisiae deletion strains, locus YFR010W, strain ubp6, hits give low values 0.965 | S. cerevisiae deletion strains, locus YGL078C, strain dbp3, hits give low values 0.987 | S. cerevisiae deletion strains, locus YGL167C, strain pmr1, hits give low values 1.01 | S. cerevisiae deletion strains, locus YGL173C, strain kem1, hits give low values 0.975 | S. cerevisiae deletion strains, locus YGL227W, strain vid30, hits give low values 1.03 | S. cerevisiae deletion strains, locus YGL240W, strain doc1, hits give low values 1.05 | S. cerevisiae deletion strains, locus YGL253W, strain hxk2, hits give low values 1.03 | S. cerevisiae deletion strains, locus YGR078C, strain PAC10, hits give low values 0.913 | S. cerevisiae deletion strains, locus YGR135W, strain pre9, hits give low values 0.971 | S. cerevisiae deletion strains, locus YGR229C, strain SMI1, hits give low values 0.92 | S. cerevisiae deletion strains, locus YGR252W, strain gcn5, hits give low values 1.09 | S. cerevisiae deletion strains, locus YHR013C, strain ard1, hits give low values 1 | S. cerevisiae deletion strains, locus YHR027C, strain rpn1, hits give low values 1.01 | S. cerevisiae deletion strains, locus YHR030C, strain SLT2, hits give low values 0.966 | S. cerevisiae deletion strains, locus YHR079C, strain IRE1 (second series), hits give low values 0.994 | S. cerevisiae deletion strains, locus YHR094C, strain hxt1, hits give low values 0.99 | S. cerevisiae deletion strains, locus YHR129C, strain ARP1, hits give low values 0.931 | S. cerevisiae deletion strains, locus YHR142W, strain chs7, hits give low values 1.05 | S. cerevisiae deletion strains, locus YHR200W, strain rpn10, hits give low values 0.988 | S. cerevisiae deletion strains, locus YIL066C, strain RNR3, hits give low values 0.88 | S. cerevisiae deletion strains, locus YIL073C, strain SPO22, hits give low values 0.947 | S. cerevisiae deletion strains, locus YIL125W, strain kgd1, hits give low values 0.99 | S. cerevisiae deletion strains, locus YIR030C, strain dcg1, hits give low values 1.02 | S. cerevisiae deletion strains, locus YJL092W, strain hpr5, hits give low values 1.02 | S. cerevisiae deletion strains, locus YJL095W, strain BCK1 (second series), hits give low values 1.01 | S. cerevisiae deletion strains, locus YJL095W, strain BCK1, hits give low values 0.939 | S. cerevisiae deletion strains, locus YJL115W, strain asf1, hits give low values 1.02 | S. cerevisiae deletion strains, locus YJL129C, strain trk1, hits give low values 1.06 | S. cerevisiae deletion strains, locus YJL134W, strain LCB3, hits give low values 0.984 | S. cerevisiae deletion strains, locus YJL154C, strain vps35, hits give low values 1.03 | S. cerevisiae deletion strains, locus YJL164C, strain tpk1, hits give low values 0.98 | S. cerevisiae deletion strains, locus YJL166W, strain qcr8, hits give low values 1.01 | S. cerevisiae deletion strains, locus YJL168C, strain set2, hits give low values 0.992 | S. cerevisiae deletion strains, locus YJL187C, strain SWE1 (second series), hits give low values 0.891 | S. cerevisiae deletion strains, locus YJL187C, strain SWE1, hits give low values 0.997 | S. cerevisiae deletion strains, locus YJR043C, strain POL32, hits give low values 0.935 | S. cerevisiae deletion strains, locus YJR075W, strain HOC1, hits give low values 0.973 | S. cerevisiae deletion strains, locus YKL009W, strain mrt4, hits give low values 1.02 | S. cerevisiae deletion strains, locus YKL068W, hits give low values 0.98 | S. cerevisiae deletion strains, locus YKL085W, strain MDH1 (second series), hits give low values 1 | S. cerevisiae deletion strains, locus YKL085W, strain MDH1, hits give low values 1 | S. cerevisiae deletion strains, locus YKL160W, strain elf1, hits give low values 0.991 | S. cerevisiae deletion strains, locus YKR001C, strain vps1, hits give low values 0.962 | S. cerevisiae deletion strains, locus YKR026C, strain gcn3, hits give low values 1.01 | S. cerevisiae deletion strains, locus YKR091W, strain srl3, hits give low values 1.01 | S. cerevisiae deletion strains, locus YLL001W, strain dnm1, hits give low values 1.02 | S. cerevisiae deletion strains, locus YLL026W, hits give low values 1.01 | S. cerevisiae deletion strains, locus YLL041C, strain sdh2, hits give low values 1.02 | S. cerevisiae deletion strains, locus YLR027C, strain aat2, hits give low values 1.01 | S. cerevisiae deletion strains, locus YLR039C, strain RIC1, hits give low values 0.95 | S. cerevisiae deletion strains, locus YLR058C, strain SHM2, hits give low values 0.913 | S. cerevisiae deletion strains, locus YLR102C, strain apc9, hits give low values 0.99 | S. cerevisiae deletion strains, locus YLR221C, strain rsa3, hits give low values 1 | S. cerevisiae deletion strains, locus YLR258W, strain gsy2, hits give low values 1.01 | S. cerevisiae deletion strains, locus YLR262C, strain YPT6 (second series), hits give low values 1.04 | S. cerevisiae deletion strains, locus YLR262C, strain YPT6, hits give low values 1.04 | S. cerevisiae deletion strains, locus YLR268W, strain sec22, hits give low values 0.963 | S. cerevisiae deletion strains, locus YLR320W, strain mms22, hits give low values 0.996 | S. cerevisiae deletion strains, locus YLR330W, strain CHS5, hits give low values 0.975 | S. cerevisiae deletion strains, locus YLR342W, strain FKS1 (second series), hits give low values 0.981 | S. cerevisiae deletion strains, locus YLR342W, strain FKS1, hits give low values 0.996 | S. cerevisiae deletion strains, locus YLR357W, strain rsc2, hits give low values 0.985 | S. cerevisiae deletion strains, locus YLR370C, strain arc18, hits give low values 1.01 | S. cerevisiae deletion strains, locus YLR371W, strain rom2, hits give low values 0.996 | S. cerevisiae deletion strains, locus YLR384C, strain iki3, hits give low values 1.04 | S. cerevisiae deletion strains, locus YLR418C, strain cdc73, hits give low values 0.975 | S. cerevisiae deletion strains, locus YML016C, strain PPZ1, hits give low values 0.957 | S. cerevisiae deletion strains, locus YML032C, strain rad52, hits give low values 0.998 | S. cerevisiae deletion strains, locus YML120C, strain ndi1, hits give low values 1.03 | S. cerevisiae deletion strains, locus YML124C, strain tub3, hits give low values 1 | S. cerevisiae deletion strains, locus YMR058W, strain fet3, hits give low values 0.969 | S. cerevisiae deletion strains, locus YMR078C, strain ctf18, hits give low values 0.997 | S. cerevisiae deletion strains, locus YMR125W, strain sto1, hits give low values 1.01 | S. cerevisiae deletion strains, locus YMR129W, hits give low values 1.02 | S. cerevisiae deletion strains, locus YMR205C, strain PFK2, hits give low values 1.01 | S. cerevisiae deletion strains, locus YMR223W, strain ubp8, hits give low values 0.971 | S. cerevisiae deletion strains, locus YMR231W, strain pep5, hits give low values 1.01 | S. cerevisiae deletion strains, locus YMR307W, strain GAS1, hits give low values 1.17 | S. cerevisiae deletion strains, locus YNL067W, strain RPL9B, hits give low values 0.951 | S. cerevisiae deletion strains, locus YNL071W, strain lat1, hits give low values 1.02 | S. cerevisiae deletion strains, locus YNL153C, strain GIM3, hits give low values 0.912 | S. cerevisiae deletion strains, locus YNL209W, strain ssb2, hits give low values 0.994 | S. cerevisiae deletion strains, locus YNL233W, strain BNI4, hits give low values 0.973 | S. cerevisiae deletion strains, locus YNL248C, strain rpa49, hits give low values 1.02 | S. cerevisiae deletion strains, locus YNL250W, strain rad50, hits give low values 0.97 | S. cerevisiae deletion strains, locus YNL271C, strain bni1, hits give low values 0.986 | S. cerevisiae deletion strains, locus YNL298W, strain CLA4, hits give low values 0.975 | S. cerevisiae deletion strains, locus YNL307C, strain MCK1, hits give low values 0.965 | S. cerevisiae deletion strains, locus YNL322C, strain KRE1 (second series), hits give low values 1.03 | S. cerevisiae deletion strains, locus YNR049C, strain mso1, hits give low values 1.02 | S. cerevisiae deletion strains, locus YNR052C, strain pop2, hits give low values 0.993 | S. cerevisiae deletion strains, locus YOL012C, strain htz1 0.606 | S. cerevisiae deletion strains, locus YOL147C, strain pex11, hits give low values 0.99 | S. cerevisiae deletion strains, locus YOR001W, strain rrp6, hits give low values 0.987 | S. cerevisiae deletion strains, locus YOR061W, strain CKA2, hits give low values 0.917 | S. cerevisiae deletion strains, locus YOR069W, strain VPS5, hits give low values 0.98 | S. cerevisiae deletion strains, locus YOR070C, strain gyp1, hits give low values 1.02 | S. cerevisiae deletion strains, locus YOR080W, strain dia2, hits give low values 1 | S. cerevisiae deletion strains, locus YOR083W, strain WHI5, hits give low values 0.996 | S. cerevisiae deletion strains, locus YOR106W, strain vam3, hits give low values 0.983 | S. cerevisiae deletion strains, locus YOR136W, strain idh2, hits give low values 0.993 | S. cerevisiae deletion strains, locus YOR144C, strain elg1, hits give low values 1.01 | S. cerevisiae deletion strains, locus YOR184W, strain ser1, hits give low values 0.958 | S. cerevisiae deletion strains, locus YOR265W, strain rbl2, hits give low values 0.999 | S. cerevisiae deletion strains, locus YOR270C, strain vph1, hits give low values 1.02 | S. cerevisiae deletion strains, locus YOR290C, strain snf2, hits give low values 0.982 | S. cerevisiae deletion strains, locus YOR316C, strain cot1, hits give low values 0.989 | S. cerevisiae deletion strains, locus YPL051W, strain arl3, hits give low values 0.968 | S. cerevisiae deletion strains, locus YPL078C, strain atp4, hits give low values 1.03 | S. cerevisiae deletion strains, locus YPL106C, strain sse1, hits give low values 1 | S. cerevisiae deletion strains, locus YPL240C, strain hsp82, hits give low values 1.01 | S. cerevisiae deletion strains, locus YPR119W, strain clb2, hits give low values 1.01 | S. cerevisiae deletion strains, locus YPR141C, strain kar3, hits give low values 0.98 | S. cerevisiae deletion strains, locus YPR163C, strain tif3, hits give low values 0.997 | S. cerevisiae deletion strains, locus YPR167C, strain met16, hits give low values 0.99 | S. cerevisiae deletion strains, strain wtn01, hits give low values 0.969 | S. cerevisiae strains, strain wild type, hits give low values 0.904
active: S. cerevisiae deletion strains, locus YBR021W, strain FUR4, hits give low values 1.18 [resistant] | S. cerevisiae deletion strains, locus YGL248W, strain PDE1, hits give low values 0.877
